# Screen size: about 360,000 compounds; about 1,700 (0.47%) were called active. Where a call stands in place of a potency, no number is given. Inconclusive results (about 2%) are left out. The sample holds actives, similar compounds and a random draw of the others, so the mix is not that of the screen. A number with no mark means an inactive call. Calls come from the whole dose curve; as a rule, active = well fitted inhibition curve with a large enough effect; inconclusive = small, poorly fitted or top-dose-only effect; inactive = no such curve, though single readings can be large or run the other way.
# Target: Bifunctional 3'-5' exonuclease/ATP-dependent helicase WRN (Homo sapiens) (UniProt Q14191)
# Assay: qHTS for Inhibitors of WRN Helicase; note: nearly all actives have a fitted effect of over 55% in size
# Details: WRN helicase unwinding, fluorescent forked duplex, kinetic; series mostly up to 114 µM
# Procedure, shortened: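 Kinetic red-fluorescence monitoring (525/598 nm) tracks WRN helicase activity after 100 nM fluorophore-quencher forked duplex and 2 mM ATP are added to 20 nM enzyme pretreated 15 min at room temperature with compound.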
# Potency is the fitted concentration of half-maximal effect.
# Sequence of Bifunctional 3'-5' exonuclease/ATP-dependent helicase WRN (Homo sapiens) (Q14191 whole entry, looked up): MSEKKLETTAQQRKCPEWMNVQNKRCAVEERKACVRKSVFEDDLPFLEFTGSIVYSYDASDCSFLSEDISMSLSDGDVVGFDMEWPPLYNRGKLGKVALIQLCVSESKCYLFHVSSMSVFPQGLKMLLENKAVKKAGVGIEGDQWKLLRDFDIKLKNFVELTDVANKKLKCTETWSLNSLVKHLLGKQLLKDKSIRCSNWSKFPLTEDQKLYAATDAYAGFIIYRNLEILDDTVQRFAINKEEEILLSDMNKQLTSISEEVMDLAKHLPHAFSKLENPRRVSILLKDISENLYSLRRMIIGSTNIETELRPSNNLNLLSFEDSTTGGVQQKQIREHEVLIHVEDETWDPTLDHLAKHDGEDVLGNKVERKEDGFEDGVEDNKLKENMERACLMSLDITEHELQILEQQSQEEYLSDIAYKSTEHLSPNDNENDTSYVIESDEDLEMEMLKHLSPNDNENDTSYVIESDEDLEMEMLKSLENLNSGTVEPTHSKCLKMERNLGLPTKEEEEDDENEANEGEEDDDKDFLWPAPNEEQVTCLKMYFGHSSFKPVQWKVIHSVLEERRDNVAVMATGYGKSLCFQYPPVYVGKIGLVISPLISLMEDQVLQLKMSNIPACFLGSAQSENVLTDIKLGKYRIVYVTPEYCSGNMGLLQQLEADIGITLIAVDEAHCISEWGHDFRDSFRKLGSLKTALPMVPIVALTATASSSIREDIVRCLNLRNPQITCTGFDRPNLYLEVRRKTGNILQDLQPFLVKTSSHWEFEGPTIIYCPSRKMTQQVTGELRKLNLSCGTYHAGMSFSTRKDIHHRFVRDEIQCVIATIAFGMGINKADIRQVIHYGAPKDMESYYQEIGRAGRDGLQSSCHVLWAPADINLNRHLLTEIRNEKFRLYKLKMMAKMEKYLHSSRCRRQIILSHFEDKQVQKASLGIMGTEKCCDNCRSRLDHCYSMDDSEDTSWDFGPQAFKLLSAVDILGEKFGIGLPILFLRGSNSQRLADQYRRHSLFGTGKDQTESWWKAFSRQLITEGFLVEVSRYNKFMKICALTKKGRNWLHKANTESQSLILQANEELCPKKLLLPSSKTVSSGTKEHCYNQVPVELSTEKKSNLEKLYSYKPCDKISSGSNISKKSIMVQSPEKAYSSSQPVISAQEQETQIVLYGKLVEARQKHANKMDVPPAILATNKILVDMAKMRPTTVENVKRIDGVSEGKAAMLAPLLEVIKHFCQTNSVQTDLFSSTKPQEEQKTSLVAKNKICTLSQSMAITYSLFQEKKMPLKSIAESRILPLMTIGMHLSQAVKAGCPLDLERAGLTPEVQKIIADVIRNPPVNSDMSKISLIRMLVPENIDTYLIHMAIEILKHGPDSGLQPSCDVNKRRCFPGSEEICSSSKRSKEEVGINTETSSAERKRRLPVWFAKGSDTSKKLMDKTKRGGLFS
Compound,Potency,"activity change, negative = inhibition"
O=C(Nc1ccccc1)c1nnsc1S(=O)(=O)c1ccc(Cl)cc1,44.7 µM (active),–
CC12CCC(C(=O)N(CCC#N)CCC#N)(CC1=O)C2(C)C (configuration not stated),inactive,–
O=C(NC1=CC(=O)c2ccccc2C1=O)c1ccccc1,inactive,–
CC1(c2cccc(N)c2)OCCO1,inactive,–
COc1c(O)cc2oc(-c3ccc(O)c(O)c3)cc(=O)c2c1O,25.1 µM (active),–
CC1=CC2=NC(=O)CC(C)(C(=O)N(CC(=O)NC(C)(C)C)Cc3ccccc3)N2C=C1 (configuration not stated),inactive,–
Cc1ccc(C2(c3ccc(C)cc3)NC(=O)N(Cc3c(C)noc3C)C2=O)cc1,inactive,–
NC(=O)c1c(NC(=O)CSc2nnc(-c3ccco3)n2N)sc2c1CCCC2,50.1 µM (active),–
Cc1ccc2nc(-c3ccncc3)cc(C(=O)Nc3ccc(OC(F)F)cc3)c2c1,44.7 µM (active),–
O=S(=O)(NC1CC1)c1ccc(F)c(F)c1,inactive,–
COc1cc(/C=C2/SC(=S)N(Cc3ccccc3)C2=O)cc(OC)c1O,10 µM (active),–
Cc1c(CCC(=O)O)c(=O)oc2c(C)c(OCc3ccccc3Cl)ccc12,–,-22.9% [at 11.6 µM]
CN(C(=O)COC(=O)Cc1ccccc1[N+](=O)[O-])C1CCS(=O)(=O)C1 (configuration not stated),inactive,–
CC(=O)NC(c1ccccc1)c1nc(-c2cccc(C(C)C)c2)cs1 (configuration not stated),inactive,–
O=C(CN1C(=O)c2cccc3cccc(c23)C1=O)N1CCCCC1,inactive,–
O=c1[nH]oc(O)c1-c1ncc(C(F)(F)F)cc1Cl,inactive,–
CCOC(=O)[C@]12CCCC=C1N(CCC1=CCCCC1)C(=O)[C@H](CC(=O)NCCCCc1ccccc1)C2,inactive,–
O=C(N/N=C/c1sc(N2CCCCC2)nc1-c1cccs1)c1cccnc1,inactive,–
Nc1ccc2nc3c(=O)[nH]c(=S)[nH]c3nc2c1,7.08 µM (active),–
C[C@H]1CN([C@@H](C)CO)C(=O)c2cc(-c3ccccc3F)cnc2O[C@H]1CN(C)C(=O)C1CCOCC1,inactive,–
COc1ccc(CCNC2=C(Cl)C(=O)N(Cc3ccccc3)C2=O)cc1OC,inactive,–
O=S(=O)(Nc1ccc(OC(F)(F)F)cc1)c1cccc2nonc12,inactive,–
CCOC(=O)N1CCC(NC(=O)CN2C(=O)COc3ccc(C(C)(C)C)cc32)CC1,inactive,–
Cc1ccc(S(=O)(=O)NCCC(=O)NNC(=O)C2COc3ccccc3O2)cc1 (configuration not stated),inactive,–
CCOC(=O)N1CCN(C(=O)COC(=O)c2cccc(S(C)(=O)=O)c2)CC1,inactive,–
CC(=O)Nc1ccc(Nc2c([N+](=O)[O-])cc(S(C)(=O)=O)cc2[N+](=O)[O-])cc1,inactive,–

Compound,Potency,"activity change, negative = inhibition"
CCc1noc(C)c1C(=O)Oc1ccc(N(C)S(=O)(=O)c2ccc(C)c(C)c2)cc1,inactive,–
CCN(CC)CCOc1ccc2c(c1)C(=NNC(=O)c1ccccn1)c1cc(OCCN(CC)CC)ccc1-2,35.5 µM (active),–
CCCC1(C(=O)OC)NC(c2ccco2)C2C(=O)N(C)C(=O)C21 (configuration not stated),inactive,–
C=CC(=O)Nc1ccc(Nc2ccnc(Nc3ccc(N4CCN(C)CC4)cc3)n2)cc1,50.1 µM (active),–
CC(C)OC(=O)c1ccc(NCc2cc(O)ccc2O)cc1Cl,inactive,–
Cc1cc(C(=O)OC(C)C(=O)Nc2cccc(S(=O)(=O)N3CCOCC3)c2)c(C)o1 (configuration not stated),inactive,–
CCCNC(=O)C1(C)CCCN(Cc2cccc(C(F)(F)F)c2)C1 (configuration not stated),inactive,–
COCCN1C(=O)c2oc3c(C)cc(C)cc3c(=O)c2C1c1cccc(O)c1 (configuration not stated),inactive,–
COc1ccc2c(c1)C(=C(C#N)C#N)C(=O)N2CCc1ccccc1,50.1 µM (active),–
COc1ccc(OC)c(NC(=O)C2(C)CCN2C(=O)Cc2ccccc2)c1 (configuration not stated),inactive,–
CCCCSc1nnc2c(n1)OC=Nc1ccccc1-2,inactive,–
CSc1nnc(C2CCCN(CC(=O)Nc3ccccc3N3CCOCC3)C2)n1C(C)C (configuration not stated),inactive,–
O=C(NCc1ccncc1)C(=O)NCC1OCCN1S(=O)(=O)c1ccc(Br)cc1 (configuration not stated),inactive,–
Cc1ccccc1NC(=O)Cn1c(=O)n(CC2CCCO2)c(=O)c2ccccc21 (configuration not stated),inactive,–
C[C@@H]1CN([C@H](C)CO)C(=O)CCCn2cc(nn2)CO[C@H]1CN(C)S(=O)(=O)c1ccc(Oc2ccccc2)nc1,inactive,–
COc1cccc(CNC(=O)[C@@H]2CCCN2C(=O)[C@@H]2CCCN2C(=O)c2ccccc2)c1,inactive,–
COC1=CCC2([N+](=O)[O-])CN(CC(=O)O)CC1([N+](=O)[O-])C2 (configuration not stated),inactive,–
CCC1(c2ccccc2)NC(=O)N(CC(=O)Nc2ccccc2C(=O)NC2CCCC2)C1=O (configuration not stated),inactive,–
CC(C)C[C@H]1CN([C@@H](Cc2ccccc2)CN2CCC[C@@H]2CN2C(=O)C(=O)NC[C@@H]2Cc2ccc(O)cc2)C(=O)C(=O)N1CCc1ccccc1,inactive,–
Cc1ccc(S(=O)(=O)N(c2cccc(C)c2)C2CCS(=O)(=O)C2)cc1 (configuration not stated),inactive,–
CCOc1ccc(OCC)c(NC(=O)CCS(=O)(=O)c2ccc(C)cc2)c1,inactive,–
Cn1ccc(=Nc2ccc(NC(=O)c3ccc(N=c4ccn(C)c5ccc([N+](=O)[O-])cc45)cc3)cc2)cc1,39.8 µM (active),–
CCc1nnc(NC(=O)c2cc(S(=O)(=O)N3CCCCC3)ccc2C)s1,inactive,–
CCOc1ncccc1C(=O)NNC(=O)c1cccc(S(=O)(=O)Nc2ccccc2OC)c1,inactive,–
NCCN1CCN2C(=O)CN(C(=O)c3ccccc3)CC12 (configuration not stated),inactive,–
CC1=NN(c2ccc(Cl)c(C(=O)O)c2)C(=O)/C1=C/c1ccc(-c2ccccc2[N+](=O)[O-])o1,44.7 µM (active),–

Compound,Potency,"activity change, negative = inhibition"
N#Cc1c(N2CCCCC2)nc(N)c2c(N)nc(SCC(=O)O)cc12,50.1 µM (active),–
O=C(NC1CCCCC1)C(c1cc2ccccc2o1)n1c(=O)c(-c2ccco2)nc2ccccc21 (configuration not stated),inactive,–
C#CCN1C(=O)C(O)(CC(=O)c2cc(OC)ccc2OC)c2ccccc21 (configuration not stated),inactive,–
COC(=O)C1=CN(c2c(C)cc(C)cc2C)C(N)=C(C#N)C1c1cccc(F)c1 (configuration not stated),inactive,–
O=S(=O)(O)c1cc2onnc2c2ccccc12,56.2 µM (active),–
O=C(c1cc2cc(Br)cc(Br)c2oc1=O)N1CCOCC1,inactive,–
COC(=O)[C@]1(Cc2ccccc2)N[C@H](CN(C)S(=O)(=O)c2ccc(OC(F)(F)F)cc2)[C@@H]2C(=O)N(C)C(=O)[C@@H]21,inactive,–
N#Cc1ccc(OCC(=O)NC(=O)NC2CCS(=O)(=O)C2)cc1 (configuration not stated),inactive,–
CCc1c(-c2ccc(F)cc2)ncn1Cc1cccc(-c2ccccc2)c1,inactive,–
CCCCC(NS(=O)(=O)c1ccc(C)cc1)C(=O)Oc1ccc2c3c(c(=O)oc2c1)CCC3 (configuration not stated),inactive,–
O=C(CN1CCN(c2ccccc2F)CC1)c1ccc2c(c1)OCO2,inactive,–
COc1cccc(/C=N/NC(=O)c2[nH]nc3c2CCc2ccccc2-3)c1O,25.1 µM (active),–
O=C1C2C3C=CC(C4CC34)C2C(=O)N1/N=C/c1ccc(-c2ccccc2[N+](=O)[O-])o1 (configuration not stated),inactive,–
COc1cccc(/C=N/Nc2ccc(S(=O)(=O)Nc3ccccc3C(=O)O)cc2[N+](=O)[O-])c1O,39.8 µM (active),–
O=C(/C=C/c1cccs1)NCc1cccnc1,inactive,–
O=C(CSC(=S)N1CCOCC1)c1ccccc1,inactive,–
O=C(c1ccc(Cl)c(S(=O)(=O)N2CCCCCC2)c1)N1CCN(c2ccc(O)cc2)CC1,inactive,–
Cc1ccnc(-n2sc3ccccc3c2=O)n1,31.6 µM (active),–
CC[C@]12c3[nH]c4ccc(OC)cc4c3CCN1C(=O)C(CC(=O)NCCN1CCOCC1)C[C@@H]2C(=O)N1CCN(C(=O)C2CC2)CC1 (some centres not stated),inactive,–
COc1ccc(OC)c(/C=N/NC(=O)c2ccc[n+](CC(=O)c3ccccc3)c2)c1,inactive,–
CSc1c(SCc2ccccc2)cnn(Cc2ccccc2)c1=O,inactive,–
CCCC(NCC(=O)Nc1ccccc1C(=O)NC1CC1)c1ccccc1 (configuration not stated),inactive,–
Cc1ccc(NC(=O)OCCNC(=O)c2ccncc2)cc1,inactive,–
O=C(Nc1ccc(OC(F)(F)F)cc1)c1ccc2c(c1)no[n+]2[O-],inactive,–
COc1ccc(C)cc1NC(=O)CN(C)S(=O)(=O)c1ccc2c(c1)n(C)c(=O)c(=O)n2C,inactive,–

# Source: PubChem BioAssay AID651768 (National Center for Advancing Translational Sciences (NCATS), 2012)
